# PubChem BioAssay (EPA / NIEHS)
# Activity calls are given as the source filed them. Rule for the calls: active = hit-call score of the fitted dose curve at least 0.9, where 1 is the maximum; inactive = score below 0.9.
# Experiments:
# [1] = ATG_GLI_CIS: Attagene CIS-FACTORIAL HepG2 Assay for human Zinc Finger Protein GLI1 (AID 2282945); settings: HepG2, Attagene cis-factorial reporter mRNA, GLI element; actives raise or lower the signal
# Summary of the method: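 Bidirectional curve fits relative to DMSO, using reporter mRNA levels from RT-PCR plus capillary electrophoresis. Cells were HepG2 transiently carrying cis-regulated reporter constructs, harvested 24 h after dosing.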
# [2] = target: Bile acid receptor (Homo sapiens) (UniProt Q96RI1); test: ATG_IR1_CIS: Attagene CIS-FACTORIAL HepG2 Assay for human Nuclear Receptor Subfamily 1 Group H Member 4 (NR1H4), IR1 submotif (AID 2282946); settings: IR1 reporter transcription, actives raise or lower the signal
# Sequence of Bile acid receptor (Homo sapiens) (Q96RI1 whole entry, looked up): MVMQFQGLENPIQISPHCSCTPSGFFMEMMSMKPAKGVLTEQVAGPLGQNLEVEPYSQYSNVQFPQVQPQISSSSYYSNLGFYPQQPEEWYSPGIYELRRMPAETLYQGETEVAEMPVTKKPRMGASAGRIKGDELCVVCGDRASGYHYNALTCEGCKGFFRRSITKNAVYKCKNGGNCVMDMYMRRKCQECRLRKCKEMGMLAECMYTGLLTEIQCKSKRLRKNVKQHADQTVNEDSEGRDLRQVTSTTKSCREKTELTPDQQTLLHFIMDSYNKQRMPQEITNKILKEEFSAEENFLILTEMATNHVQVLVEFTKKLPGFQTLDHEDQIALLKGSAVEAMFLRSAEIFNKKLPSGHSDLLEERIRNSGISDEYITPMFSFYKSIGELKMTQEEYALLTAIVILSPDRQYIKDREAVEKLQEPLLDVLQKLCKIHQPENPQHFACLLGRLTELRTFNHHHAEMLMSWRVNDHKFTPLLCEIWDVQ
# Summary of the method: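 HepG2 cells transiently transfected with multiplexed cis-element reporter units read endogenous transcription factor activity. After 24 h compound exposure, reporter mRNA was quantified by RT-PCR, fluorescent labelling, HpaI digestion and capillary electrophoresis; bidirectional fitting versus DMSO baseline.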
# [3] = ATG_GRE_CIS: Attagene CIS-FACTORIAL HepG2 Assay for human Glucocorticoid Response Elements (GRE) (AID 2282947); settings: HepG2 GRE cis-reporter, Attagene multiplex mRNA; actives raise or lower the signal
# Summary of the method: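 Reporter transcripts read by RT-PCR with capillary electrophoresis fluorescence after a 24 h chemical exposure of HepG2 cells transiently transfected with multiple cis-element reporter units. Gain or loss fitted against DMSO.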
# [4] = ATG_ISRE_CIS: Attagene CIS-FACTORIAL HepG2 Assay for human Interferon Regulatory Factor 1 (IRF1) binding to an Interferon-Stimulated Response Element (ISRE) (AID 2282948); settings: HepG2 ISRE cis-reporter (Attagene), mRNA transcription readout; actives raise or lower the signal
# Summary of the method: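 Uses HepG2 liver cells transfected with cis-regulated reporters and measures mRNA 24 h post-dosing through RT-PCR, primer-extension labelling and capillary electrophoresis, with DMSO as negative control.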
# [5] = ATG_M_32_CIS: Attagene CIS-FACTORIAL HepG2 Assay for M32 Transcription Factor (Internal Marker) (AID 2282949); settings: HepG2 Attagene cis-factorial M32 reporter, mRNA; actives raise or lower the signal;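 note: background control marker of the multiplexed CIS panel rather than a real target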
# Summary of the method: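 HepG2 human liver cells transiently transfected with cis-promoter-driven multiple reporter transcription units, dosed 24 h. Reporter mRNA quantified by RT-PCR, FAM-labelled primer extension, HpaI digest and capillary electrophoresis; bidirectional fit versus DMSO baseline.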
# [6] = ATG_M_06_CIS: Attagene CIS-FACTORIAL HepG2 Assay for M06 Transcription Factor (Internal Marker) (AID 2282950); settings: HepG2 Attagene CIS-FACTORIAL M06 internal marker reporter; actives raise or lower the signal
# Summary of the method: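 Fluorescence-labelled RT-PCR products from cis-promoter reporter units, cut with HpaI and resolved by capillary electrophoresis, give the signal. Cells are human HepG2, dosed for 24 h. Serves as background control, fitted relative to DMSO.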
# [7] = target: Hypoxia-inducible factor 1-alpha (Homo sapiens) (UniProt Q16665); test: ATG_HIF1a_CIS: Attagene CIS-FACTORIAL HepG2 Assay for human Hypoxia Inducible Factor 1 (HIF1A) (AID 2282951); settings: HepG2 Attagene cis-factorial HIF1a reporter transcription; actives raise or lower the signal
# Sequence of Hypoxia-inducible factor 1-alpha (Homo sapiens) (Q16665 whole entry, looked up): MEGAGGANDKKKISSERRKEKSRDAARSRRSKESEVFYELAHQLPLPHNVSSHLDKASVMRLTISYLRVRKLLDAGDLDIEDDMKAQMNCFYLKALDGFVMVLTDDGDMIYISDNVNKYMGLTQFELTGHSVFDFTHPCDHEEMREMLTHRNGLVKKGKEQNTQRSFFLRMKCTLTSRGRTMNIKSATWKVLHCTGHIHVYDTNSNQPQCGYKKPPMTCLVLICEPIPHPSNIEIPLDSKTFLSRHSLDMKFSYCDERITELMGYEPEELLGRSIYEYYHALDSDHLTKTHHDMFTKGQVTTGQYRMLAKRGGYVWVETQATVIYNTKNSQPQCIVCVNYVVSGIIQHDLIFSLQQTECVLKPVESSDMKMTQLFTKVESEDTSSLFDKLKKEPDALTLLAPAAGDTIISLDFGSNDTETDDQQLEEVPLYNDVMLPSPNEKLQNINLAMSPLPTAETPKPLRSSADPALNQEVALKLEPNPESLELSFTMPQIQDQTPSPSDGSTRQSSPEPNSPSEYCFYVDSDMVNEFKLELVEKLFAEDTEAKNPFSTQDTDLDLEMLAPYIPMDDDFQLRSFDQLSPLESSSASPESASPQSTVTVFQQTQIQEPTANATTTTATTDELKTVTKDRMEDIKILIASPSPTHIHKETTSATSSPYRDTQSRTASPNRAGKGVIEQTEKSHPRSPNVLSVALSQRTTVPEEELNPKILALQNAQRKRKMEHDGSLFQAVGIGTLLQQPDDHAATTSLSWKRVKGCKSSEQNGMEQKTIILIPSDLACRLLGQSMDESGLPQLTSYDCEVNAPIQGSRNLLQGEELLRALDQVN
# Summary of the method: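 Cis-element reporter constructs were transiently transfected into HepG2 cells, which were treated for 24 h; reporter RNA was reverse-transcribed, amplified, labelled and resolved by capillary electrophoresis.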
# [8] = target: Hepatocyte nuclear factor 6 (Homo sapiens) (UniProt Q9UBC0); test: ATG_HNF6_CIS: Attagene CIS-FACTORIAL HepG2 Assay for human Hepatocyte Nuclear Factor 6 (HNF6) (AID 2282952); settings: HepG2 Attagene cis-factorial HNF6 reporter transcription; actives raise or lower the signal
# Sequence of Hepatocyte nuclear factor 6 (Homo sapiens) (Q9UBC0 whole entry, looked up, the tested form may be a part): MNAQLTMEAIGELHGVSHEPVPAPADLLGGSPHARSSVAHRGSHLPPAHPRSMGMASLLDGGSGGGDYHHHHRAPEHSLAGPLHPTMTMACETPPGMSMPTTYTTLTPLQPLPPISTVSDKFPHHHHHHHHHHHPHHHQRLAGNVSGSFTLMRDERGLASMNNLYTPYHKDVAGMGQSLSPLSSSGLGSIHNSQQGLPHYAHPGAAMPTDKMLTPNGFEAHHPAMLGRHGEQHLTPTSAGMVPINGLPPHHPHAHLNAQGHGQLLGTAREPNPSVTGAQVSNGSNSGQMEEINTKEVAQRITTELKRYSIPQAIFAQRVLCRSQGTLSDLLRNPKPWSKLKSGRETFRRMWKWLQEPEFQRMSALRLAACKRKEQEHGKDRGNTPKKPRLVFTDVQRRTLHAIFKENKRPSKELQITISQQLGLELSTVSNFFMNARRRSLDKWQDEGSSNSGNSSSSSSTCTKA
# Summary of the method: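 First, HepG2 cells were transfected with the multiplexed cis reporter library and dosed with chemical for 24 h. Next, RNA was reverse-transcribed, PCR-amplified and fluorescently labelled. Finally, HpaI-digested fragments were read by capillary electrophoresis.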
# [9] = target: Heat shock factor protein 1 (Homo sapiens) (UniProt Q00613); test: ATG_HSE_CIS: Attagene CIS-FACTORIAL HepG2 Assay for human Heat Shock Transcription Factor 1 (HSE) (AID 2282953); settings: HepG2 HSE cis-reporter, Attagene RNA transcription; actives raise or lower the signal
# Sequence of Heat shock factor protein 1 (Homo sapiens) (Q00613 whole entry, looked up): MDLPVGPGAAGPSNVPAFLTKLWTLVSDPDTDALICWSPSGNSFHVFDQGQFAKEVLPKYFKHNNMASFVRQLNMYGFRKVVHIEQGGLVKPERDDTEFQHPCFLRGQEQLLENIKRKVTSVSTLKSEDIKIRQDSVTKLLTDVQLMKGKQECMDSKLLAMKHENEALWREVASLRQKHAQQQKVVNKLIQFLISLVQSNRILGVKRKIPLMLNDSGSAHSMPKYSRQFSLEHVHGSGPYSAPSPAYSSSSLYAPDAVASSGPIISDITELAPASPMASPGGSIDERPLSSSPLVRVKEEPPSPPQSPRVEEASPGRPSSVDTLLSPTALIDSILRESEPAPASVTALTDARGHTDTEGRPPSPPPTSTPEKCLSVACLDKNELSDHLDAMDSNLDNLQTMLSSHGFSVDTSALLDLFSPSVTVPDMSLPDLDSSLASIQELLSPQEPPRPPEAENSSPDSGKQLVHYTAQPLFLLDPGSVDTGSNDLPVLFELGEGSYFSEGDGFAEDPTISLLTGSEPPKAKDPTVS
# Summary of the method: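 After a 24 h incubation with test chemical, transfected HepG2 cells were harvested for RNA; reporter transcripts were measured by RT-PCR and capillary electrophoresis. Values reflect gain or loss of signal relative to DMSO.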
# [10] = ATG_MRE_CIS: Attagene CIS-FACTORIAL HepG2 Assay for human Metal Responsive Element (MRE) (AID 2282954); settings: HepG2 MRE cis-reporter transcription, Attagene multiplex; actives raise or lower the signal
# Summary of the method: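 Endogenous MRE-dependent transcription read as reporter mRNA in transiently transfected human HepG2 cells at 24 h. RNA reverse-transcribed, PCR-amplified, labelled and resolved by capillary electrophoresis; gain or loss relative to DMSO.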
# [11] = target: Paired box protein Pax-6 (Homo sapiens) (UniProt P26367); test: ATG_Pax6_CIS: Attagene CIS-FACTORIAL HepG2 Assay for human Paired Box 6 (PAX6) (AID 2282956); settings: HepG2 CIS-FACTORIAL PAX6 reporter transcription, RNA readout; actives raise or lower the signal
# Sequence of Paired box protein Pax-6 (Homo sapiens) (P26367 whole entry, looked up): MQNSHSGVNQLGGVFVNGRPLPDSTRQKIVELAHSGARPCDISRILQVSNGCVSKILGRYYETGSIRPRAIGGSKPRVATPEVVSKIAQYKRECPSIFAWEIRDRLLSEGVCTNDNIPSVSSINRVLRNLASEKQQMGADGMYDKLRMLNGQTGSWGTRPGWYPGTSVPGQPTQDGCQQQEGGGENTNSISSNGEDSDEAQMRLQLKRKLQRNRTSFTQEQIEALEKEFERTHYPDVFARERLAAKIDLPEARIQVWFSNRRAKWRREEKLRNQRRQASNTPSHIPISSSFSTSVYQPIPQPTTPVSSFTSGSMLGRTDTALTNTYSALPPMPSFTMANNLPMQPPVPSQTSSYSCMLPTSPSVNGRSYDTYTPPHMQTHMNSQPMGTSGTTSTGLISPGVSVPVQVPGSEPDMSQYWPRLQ
# Summary of the method: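 DMSO-referenced bidirectional fits of reporter mRNA fluorescence; HepG2 with transient cis-promoter MRTUs, 24 h post-dose, RT-PCR plus capillary electrophoresis detection.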
# [12] = ATG_PXRE_CIS: Attagene CIS-FACTORIAL HepG2 Assay for human Pregnane X Receptor Element (PXRE) (AID 2282957); settings: HepG2 Attagene CIS-FACTORIAL PXRE reporter, mRNA; actives raise or lower the signal
# Summary of the method: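 After a 24 h chemical incubation, total RNA from transfected HepG2 cells was reverse-transcribed and reporter cDNA amplified, FAM-labeled, HpaI-digested and sized by capillary electrophoresis. DMSO served as baseline for bidirectional curve fitting.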
# [13] = ATG_PPRE_CIS: Attagene CIS-FACTORIAL HepG2 Assay for human Peroxisome Proliferator-activated Response Element (PPRE) (AID 2282958); settings: HepG2 PPRE cis-element reporter, Attagene transcription factor profiling; actives raise or lower the signal
# Summary of the method: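 DMSO served as negative control and baseline for bidirectional curve fitting. Signal came from PPRE-regulated reporter mRNA in HepG2 cells, measured 24 h post-dosing by RT-PCR, 6-FAM primer extension and capillary electrophoresis.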
# [14] = ATG_RORE_CIS: Attagene CIS-FACTORIAL HepG2 Assay for human RAR-related Orphan Receptor Element (RORE) (AID 2282959); settings: HepG2 Attagene cis-factorial RORE reporter, mRNA; actives raise or lower the signal
# Summary of the method: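 Transfect HepG2 with MRTUs; treat 24 h; extract RNA; RT with oligo(dT); PCR with reporter-specific primers; 6-FAM primer extension; HpaI digest 2 h at 37 C; capillary electrophoresis. Fit vs DMSO, bidirectional.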
# [15] = ATG_Sox_CIS: Attagene CIS-FACTORIAL HepG2 Assay for human SRY-box transcription factor (SOX) (AID 2282960); settings: HepG2 Attagene cis-factorial SOX reporter, mRNA; actives raise or lower the signal
# Summary of the method: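 Fluorescence-labelled cDNA fragments from reporter transcripts, sized by CE, give the signal. Cells: HepG2, transiently transfected with cis-regulated reporter units. Exposure 24 h; DMSO negative control; bidirectional curve fitting.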
# [16] = target: Transcription factor Sp1 (Homo sapiens) (UniProt P08047); test: ATG_Sp1_CIS: Attagene CIS-FACTORIAL HepG2 Assay for human Specificity Protein 1 (Sp1) (AID 2282961); settings: HepG2 Sp1 cis-reporter transcription, actives raise or lower the signal
# Sequence of Transcription factor Sp1 (Homo sapiens) (P08047 whole entry, looked up): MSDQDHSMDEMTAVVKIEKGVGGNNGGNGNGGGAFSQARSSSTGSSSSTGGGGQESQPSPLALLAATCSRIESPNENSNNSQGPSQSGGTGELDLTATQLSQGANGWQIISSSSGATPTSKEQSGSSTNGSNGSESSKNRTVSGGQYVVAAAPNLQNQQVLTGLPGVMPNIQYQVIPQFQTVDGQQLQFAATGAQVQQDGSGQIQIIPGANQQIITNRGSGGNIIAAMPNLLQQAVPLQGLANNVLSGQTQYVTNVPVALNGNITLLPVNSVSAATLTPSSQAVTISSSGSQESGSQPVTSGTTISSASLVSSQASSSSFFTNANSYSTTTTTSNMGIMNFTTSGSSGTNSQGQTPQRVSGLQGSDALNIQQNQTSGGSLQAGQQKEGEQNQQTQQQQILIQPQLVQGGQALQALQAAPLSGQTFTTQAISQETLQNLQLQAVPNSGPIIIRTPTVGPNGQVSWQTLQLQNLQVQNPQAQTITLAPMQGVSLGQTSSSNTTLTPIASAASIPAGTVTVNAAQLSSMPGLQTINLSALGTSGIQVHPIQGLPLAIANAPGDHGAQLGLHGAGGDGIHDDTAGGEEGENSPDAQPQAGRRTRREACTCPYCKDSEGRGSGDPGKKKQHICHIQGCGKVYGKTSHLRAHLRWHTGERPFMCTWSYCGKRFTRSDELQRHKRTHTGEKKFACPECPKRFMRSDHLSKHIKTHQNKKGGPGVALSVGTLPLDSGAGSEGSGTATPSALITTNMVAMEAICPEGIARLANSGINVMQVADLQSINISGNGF
# Summary of the method: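 Chemicals are dosed onto HepG2 cells transfected with multiple cis-promoter reporter constructs, and after 24 h reporter RNA is reverse-transcribed, PCR-amplified and resolved by capillary electrophoresis for fluorescence quantitation; activity is scored up or down against DMSO.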
# [17] = ATG_SREBP_CIS: Attagene CIS-FACTORIAL HepG2 Assay for human Sterol Regulatory Element Binding (SREBP) (AID 2282962); settings: HepG2 Attagene cis-factorial SREBP reporter, mRNA; actives raise or lower the signal
# Summary of the method: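 In this cis-format assay, HepG2 liver cells express reporters controlled by promoter elements responsive to native transcription factors. Exposure lasts 24 h; reporter mRNA fluorescence from capillary electrophoresis gives the signal, fitted bidirectionally against DMSO.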
# [18] = target: Signal transducer and activator of transcription 3 (Homo sapiens) (UniProt P40763); test: ATG_STAT3_CIS: Attagene CIS-FACTORIAL HepG2 Assay for human Signal Transducer and Activator of Transcription 3 (STAT3) (AID 2282963); settings: HepG2, Attagene cis-factorial STAT3 reporter transcription; actives raise or lower the signal
# Sequence of Signal transducer and activator of transcription 3 (Homo sapiens) (P40763 whole entry, looked up): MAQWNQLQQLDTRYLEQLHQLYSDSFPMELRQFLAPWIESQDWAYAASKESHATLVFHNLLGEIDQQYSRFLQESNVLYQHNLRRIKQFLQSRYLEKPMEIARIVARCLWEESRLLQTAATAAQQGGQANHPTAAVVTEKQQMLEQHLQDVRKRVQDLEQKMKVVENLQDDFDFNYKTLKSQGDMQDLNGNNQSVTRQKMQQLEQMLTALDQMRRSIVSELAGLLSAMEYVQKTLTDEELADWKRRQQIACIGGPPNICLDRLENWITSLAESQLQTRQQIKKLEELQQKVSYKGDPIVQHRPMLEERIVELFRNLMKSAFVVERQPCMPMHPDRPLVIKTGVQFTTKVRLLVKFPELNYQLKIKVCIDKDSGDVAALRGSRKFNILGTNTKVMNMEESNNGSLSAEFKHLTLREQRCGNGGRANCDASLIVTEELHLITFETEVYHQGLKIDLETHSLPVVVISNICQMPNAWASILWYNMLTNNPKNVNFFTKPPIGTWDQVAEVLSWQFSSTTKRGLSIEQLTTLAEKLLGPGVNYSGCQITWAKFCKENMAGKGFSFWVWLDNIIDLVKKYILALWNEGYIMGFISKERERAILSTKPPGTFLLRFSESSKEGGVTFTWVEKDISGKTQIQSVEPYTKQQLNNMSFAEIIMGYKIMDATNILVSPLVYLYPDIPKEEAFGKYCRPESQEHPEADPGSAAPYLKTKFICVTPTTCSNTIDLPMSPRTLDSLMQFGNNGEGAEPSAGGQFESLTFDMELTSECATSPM
# Summary of the method: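 Readout is reporter transcript quantified by RT-PCR and capillary electrophoresis, with 6-FAM primer extension and HpaI digestion. Total RNA is taken 24 h after dosing transiently transfected HepG2 carrying cis-regulated reporter units. Bidirectional fit against DMSO.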
# [19] = ATG_TA_CIS: Attagene CIS-FACTORIAL HepG2 Assay for human TA Basal Promoter (AID 2282964); settings: HepG2 Attagene CIS-factorial TA basal promoter reporter; actives raise or lower the signal
# Summary of the method: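 Multiplexed mRNA reporter assay, HepG2, 24 h. Reporter cDNA amplified, 6-FAM primer-extended, HpaI-cut, CE-sized; DMSO = negative control and baseline.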
# [20] = ATG_PBREM_CIS: Attagene CIS-FACTORIAL HepG2 Assay for human Phenobarbital-responsive Enhancer Module (PBREM) (AID 2282955); settings: HepG2 PBREM cis-reporter, Attagene multiplexed transcription; actives raise or lower the signal
# Summary of the method: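 Multiplexed cis-reporter readout in human hepatoma HepG2 cells; PBREM-regulated transcript quantified after 24 h exposure by fluorescent RT-PCR fragment analysis. Signal changes up or down fitted relative to DMSO.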
compound,measurement,setting,value
O=C=NCc1cccc(CN=C=O)c1,outcome,[1],inactive
same,outcome,[2],inactive
same,outcome,[3],inactive
same,outcome,[4],inactive
same,outcome,[5],inactive
same,outcome,[6],inactive
same,outcome,[7],inactive
same,outcome,[8],inactive
same,outcome,[9],inactive
same,outcome,[10],inactive
same,outcome,[11],inactive
same,outcome,[12],inactive
same,outcome,[13],inactive
same,outcome,[14],inactive
same,outcome,[15],inactive
same,outcome,[16],inactive
same,outcome,[17],inactive
same,outcome,[18],inactive
same,outcome,[19],inactive
CN(N=O)C(=O)N[C@@H]1[C@@H](O)[C@H](O)[C@@H](CO)O[C@@H]1O,outcome,[1],inactive
same,outcome,[2],inactive
same,outcome,[3],inactive
same,outcome,[4],inactive
same,outcome,[5],inactive
same,outcome,[6],inactive
same,outcome,[7],inactive
same,outcome,[8],inactive
same,outcome,[10],inactive
same,outcome,[20],inactive
same,outcome,[11],inactive
same,outcome,[12],inactive
same,outcome,[13],inactive
same,outcome,[14],inactive
same,outcome,[15],inactive
same,outcome,[16],inactive
same,outcome,[17],inactive
same,outcome,[18],inactive
same,outcome,[19],inactive
NS(=O)(=O)C(F)(F)C(F)(F)C(F)(F)C(F)(F)C(F)(F)C(F)(F)F,outcome,[1],inactive
same,outcome,[2],inactive
same,outcome,[3],inactive
same,outcome,[4],inactive
same,outcome,[5],inactive
same,outcome,[6],inactive
same,outcome,[7],inactive
same,outcome,[8],inactive
same,AC50,[10],59 µM (active)
same,outcome,[20],inactive
same,outcome,[11],inactive
same,AC50,[12],41 µM (active)
same,AC50,[13],50.2 µM (active)
same,outcome,[14],inactive
same,outcome,[15],inactive
same,outcome,[16],inactive
same,outcome,[17],inactive
same,outcome,[18],inactive
same,outcome,[19],inactive
CCN(CC)c1ccc(N=Nc2ccccc2)cc1,outcome,[1],inactive
same,outcome,[2],inactive
same,outcome,[3],inactive
same,outcome,[4],inactive
same,outcome,[5],inactive
same,outcome,[6],inactive
same,outcome,[7],inactive
same,outcome,[8],inactive
same,AC50,[9],144 µM (active)
same,AC50,[10],7.22 µM (active)
same,AC50,[20],8.89 µM (active)
same,outcome,[11],inactive
same,AC50,[13],4.8 µM (active)
same,outcome,[15],inactive
same,outcome,[16],inactive
same,outcome,[17],inactive
same,AC50,[18],27.6 µM (active)
same,outcome,[19],inactive
CCc1cccc(C)c1N(C(=O)C(=O)O)C(C)COC (configuration not stated),outcome,[1],inactive
same,outcome,[2],inactive
same,outcome,[3],inactive
same,outcome,[4],inactive
same,outcome,[5],inactive
same,outcome,[6],inactive
same,outcome,[7],inactive
same,outcome,[8],inactive
same,outcome,[9],inactive
same,outcome,[10],inactive
same,outcome,[20],inactive
same,outcome,[11],inactive
same,outcome,[13],inactive
same,outcome,[14],inactive
same,outcome,[15],inactive
same,outcome,[16],inactive
same,outcome,[17],inactive
same,outcome,[18],inactive
same,outcome,[19],inactive
COC(=O)c1ccc(C=O)cc1,outcome,[1],inactive
same,outcome,[2],inactive
same,outcome,[3],inactive
same,outcome,[4],inactive
same,outcome,[5],inactive
same,outcome,[6],inactive
same,outcome,[7],inactive
same,outcome,[8],inactive
same,outcome,[9],inactive
same,outcome,[10],inactive
same,outcome,[11],inactive
same,outcome,[12],inactive
same,outcome,[13],inactive
same,outcome,[14],inactive
same,outcome,[15],inactive
same,outcome,[16],inactive
same,outcome,[17],inactive
same,outcome,[18],inactive
same,outcome,[19],inactive
O=c1cccc[nH]1,outcome,[1],inactive
same,outcome,[2],inactive
same,outcome,[3],inactive
same,outcome,[4],inactive
same,outcome,[5],inactive
same,outcome,[6],inactive
same,outcome,[7],inactive
same,outcome,[8],inactive
same,outcome,[9],inactive
same,outcome,[10],inactive
same,outcome,[20],inactive
same,outcome,[11],inactive
same,outcome,[13],inactive
same,outcome,[14],inactive
same,outcome,[15],inactive
same,outcome,[16],inactive
same,outcome,[17],inactive
same,outcome,[18],inactive
same,outcome,[19],inactive
